Shown are actives, neighbours in structure and some others; about 2% of the full set was active somewhere.
MBD2 inh – MBD2-methylated oligo binding inhibition. inhibition, % at 4.4 µM. 370,000 tested, 0.31% active. AID 686964. TR-FRET, MBD2 binding to methylated oligonucleotide; in the data active = inhibition above about 13%
Rin1 Abl inh – blocks binding of human Rin1 to Abl; P00519+Q13671; TR-FRET Rin1/Abl binding, biochemical; inhibition, % at 7.35 µM; 360,000 tested, 0.4% active; AID 588664; in the data active = inhibition above about 5%, passing the limit was not always enough
UHRF1 binding – UHRF1 methyl-DNA binding inhibition | Q96T88 | UHRF1 binding to methylated oligo, TR-FRET | inhibition, % at 4.4 µM | 370,000 tested, 0.75% active | AID 687016; in the data active = inhibition above about 21%;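 note: UHRF1 SRA domain binding a hemimethylated CpG hairpin DNA probe; 0% = median of test compound wells and 100% = reference inhibitor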
Target sequence (Q96T88 whole entry, looked up, the tested form may be a part): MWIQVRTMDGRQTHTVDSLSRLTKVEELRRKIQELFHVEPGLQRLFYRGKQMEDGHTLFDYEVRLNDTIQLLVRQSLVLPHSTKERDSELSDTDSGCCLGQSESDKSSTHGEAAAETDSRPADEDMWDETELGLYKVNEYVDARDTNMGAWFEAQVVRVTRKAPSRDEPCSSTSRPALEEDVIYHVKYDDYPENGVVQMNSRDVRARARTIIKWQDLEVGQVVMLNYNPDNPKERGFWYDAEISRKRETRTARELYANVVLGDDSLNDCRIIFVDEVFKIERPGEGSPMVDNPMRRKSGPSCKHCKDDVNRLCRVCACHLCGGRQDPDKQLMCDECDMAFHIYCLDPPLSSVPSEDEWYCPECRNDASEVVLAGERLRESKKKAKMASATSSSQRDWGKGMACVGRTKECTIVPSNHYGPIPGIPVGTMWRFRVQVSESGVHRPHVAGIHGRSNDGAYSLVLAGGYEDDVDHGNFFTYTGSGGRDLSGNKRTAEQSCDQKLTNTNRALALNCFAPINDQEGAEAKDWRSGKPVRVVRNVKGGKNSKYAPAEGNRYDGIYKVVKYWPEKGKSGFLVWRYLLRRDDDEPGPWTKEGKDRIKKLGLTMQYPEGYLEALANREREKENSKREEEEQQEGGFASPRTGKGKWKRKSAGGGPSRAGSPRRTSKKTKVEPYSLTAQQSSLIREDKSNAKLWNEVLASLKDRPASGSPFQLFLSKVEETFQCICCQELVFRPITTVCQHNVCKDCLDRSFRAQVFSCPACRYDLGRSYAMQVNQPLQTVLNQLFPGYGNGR
LEDGF integ inh – blocks HIV-1 LEDGF/p75-dependent DNA integration; TR-FRET IN-LEDGF/p75 DNA integration, Eu/Cy5; inhibition, % at 3.7 µM; 370,000 tested, 0.64% active; AID 743269;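 active = inhibition above the screen-wide mean plus 3 SD, cut at about 13% in these data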;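 note: signal is the Cy5 over europium emission ratio at 671 and 618 nm; 0% = plate median of compound wells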
TCR-CD3 inh – human TCR-CD3 binding inhibition | AID 651800 | 360,000 tested, 0.37% active | inhibition, % at 9.4 µM | TAMRA-labeled TCR probe fluorescence, biochemical;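 note: recombinant mutant TCR 2C K166C tagged with TAMRA read by polarization; 0% = receptor in buffer alone and 100% = receptor with positive control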
Rin1-Abl confirm – confirmation of inhibitors of human Rin1-Abl interaction | inhibition, % at 7.35 µM | shares compounds with Rin1 Abl inh | TR-FRET Rin1-Abl binding, purified proteins | 1,300 tested, 49% active | AID 602124; in the data active = inhibition above about 6.5%
GFP quencher – quenches GFP fluorescence, counter-screen for Rin1-Abl inhibitors | shares compounds with Rin1 Abl inh | inhibitors/quenchers counterscreen | inhibition, % at 6.75 µM | 1,300 tested, 8.5% active; in the data active = inhibition above about 6.5%;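 note: ABL1-eGFP fusion protein alone without its partner RIN1-SBP; 0% = protein with vehicle and 100% = wells lacking protein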
GFP quench DR – counter-screen for Rin1-Abl inhibitors: GFP quenchers, dose response | shares compounds with Rin1 Abl inh | 230 tested, under 10 active | AID 602182 | IC50, µM | GFP fluorescence interference/quenching counterscreen; call rule not given here;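 note: ABL1-eGFP fusion protein alone without its RIN1 binding partner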
BSA probe FL – BSA probe counter-screen for TCR-CD3 inhibitors; TAMRA-labeled BSA probe fluorescence counterscreen; AID 652035; shares compounds with TCR-CD3 inh; inhibition, % at 9.4 µM; 1,200 tested, 10% active; in the data active = inhibition above about 23%;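 note: 0% = buffer low control and 100% = reference high control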
TCR-CD3 conf – TCR-CD3 interaction inhibition, confirmation; shares compounds with TCR-CD3 inh; TAMRA-labeled TCR probe fluorescence binding assay; inhibition, % at 9.4 µM; 1,200 tested, 48% active; AID 652036
UHRF1 ctr MBD2 – counter-screen for MBD2 inhibitors: human UHRF1 methylated DNA binding inhibitors; shares compounds with MBD2 inh; UHRF1 binding to methylated oligonucleotide, TR-FRET; inhibition, % at 4.4 µM; 1,000 tested, 25% active; AID 720530; in the data active = inhibition above about 21%;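 note: UHRF1 SRA domain binding a labeled hemimethylated CpG hairpin DNA; 0% = vehicle only and 100% = reference inhibitor with vehicle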
MBD2 confirm – confirmation of human MBD2-DBD methylated oligonucleotide binding inhibitors; shares compounds with MBD2 inh; TR-FRET MBD2-DBD binding to methylated oligonucleotide; inhibition, % at 4.4 µM; 1,000 tested, 26% active; in the data active = inhibition above about 14%
IN multimer up – activates HIV-1 integrase multimerization in LEDGF counter-screen. AID 1053131. activation, % at 7.7 µM. TR-FRET HIV-1 integrase multimerization, biochemical. shares compounds with LEDGF integ inh. 2,000 tested, 17% active; in the data active = activation above about 8.9%
TRFRET interf – counter-screen for LEDGF/p75 integration inhibitors: TR-FRET optical interference; 2,000 tested, under 10 active; inhibition, % at 7.7 µM; TR-FRET optical interference counterscreen, HIV-1 IN multimerization; shares compounds with LEDGF integ inh; AID 1053135;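 active = inhibition above the mean over all tested compounds plus 3 SD, which no compound reached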;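 note: 0% = integrase with antibodies and DMSO and 100% = antibodies without integrase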
IN-LEDGF confirm – confirmation of HIV-1 LEDGF/p75-dependent integration inhibitors | shares compounds with LEDGF integ inh | TR-FRET LEDGF/p75-dependent HIV-1 integration, biochemical | inhibition, % at 3.7 µM | 2,000 tested, 36% active | AID 1053136; in the data active = inhibition above about 14%
Numbers without * were called inactive; · = no result given. Cut-off read from the data, not from the text of the source, unless noted: active = inhibition above about 19%; inactive = the rest.

SMILES	MBD2 inh	Rin1 Abl inh	UHRF1 binding	LEDGF integ inh	TCR-CD3 inh	Rin1-Abl confirm	GFP quencher	others
Cc1cc(N2CCOCC2)ccc1/C=C1\C(=O)NC(=O)N(c2ccccc2)C1=O	2	1	0	3	-12	·	·
N#CC1c2ccccc2-n2nncc2CN1S(=O)(=O)c1ccccc1 (centres undefined)	-5	10*	0	1	-10	3	0
CC(=O)C1=C(C)OC2=C(C(=O)CCC2)[C@@]12C(=O)N(C)c1ccccc12	2	·	-2	4	2	·	·
CN(C)C1C(=O)C(C(N)=O)=C(O)C2(O)C(=O)C3=C(O)c4c(O)cccc4C(C)(O)C3C(O)C12 (centres undefined)	31*	25*	71*	53*	25*	3	2	BSA probe FL=-1;TCR-CD3 conf=7;UHRF1 ctr MBD2=9;MBD2 confirm=13;IN multimer up=21*;TRFRET interf=-73;IN-LEDGF confirm=23*
O=c1[nH]c2ccccc2n1C1CCN(C(c2nnnn2C2CCCC2)C2CC2)CC1 (centres undefined)	-6	31*	2	6	-3	23*	0	GFP quench DR=>68
NC(=O)c1cn(C2CCCCC2)c2ccccc2c1=O	1	10*	1	2	-2	11*	0
CSCCC(c1nnnn1C1CCCC1)N1CCC(n2c(=O)[nH]c3ccccc32)CC1 (centres undefined)	-3	19*	1	4	-7	20*	-2	GFP quench DR=>68
O=c1[nH]c(=O)n(-c2ccc(Br)cc2)c(O)c1C=NC(CO)(CO)CO	0	6.0*	0	2	3	-1	-1
N#Cc1ccc(C(=O)N2Cc3cnnn3-c3ccccc3C2C#N)cc1 (centres undefined)	8	-6	8	0	-8	·	·
CC/C(CC(c1ccccc1)c1c(O)c2ccccc2oc1=O)=N\NC(N)=S (centres undefined)	1	5.9*	8	3	7	5	0
CCCNC(=O)N1[C@H]2CC[C@@H]1C(C(=O)OC)=C(c1c(C)noc1C)C2	-2	-1	3	0	2	·	·
O=c1[nH]c2ccccc2n1C1CCN(C(c2nnnn2C2CCCCC2)C2CC2)CC1 (centres undefined)	-3	74*	3	2	-1	74*	-1	GFP quench DR=>68
Cc1cc(/C=C2\C(=O)NC(=O)N(c3ccc(F)cc3)C2=O)c(C)n1-c1ccc(C(=O)O)cc1	0	2	-1	4	6	·	·
CC(C)(C)n1nnnc1C(CCc1ccccc1)N1CCC(n2c(=O)[nH]c3ccccc32)CC1 (centres undefined)	-6	17*	0	-1	0	11*	-1
O=C(CNCc1c(F)cccc1F)N1CCC2(CC1)OCCO2	3	·	-1	7	·	·	·
CC(C)OP(=O)(OC(C)C)C(NCc1ccccc1)c1ccccc1 (centres undefined)	0	-3	15	3	-2	·	·
O=c1[nH]c2ccccc2n1C1CCN(C(CCc2ccccc2)c2nnnn2C2CCCCC2)CC1 (centres undefined)	-4	27*	-1	-3	8	14*	0
O=C(O)Cn1cc(/C=C2\C(=O)NC(=O)N(c3ccc(Cl)cc3)C2=O)c2ccccc21	-4	-1	-3	0	-6	·	·
O=P(OCC(F)(F)C(F)F)(N1CCCCC1)N1CCCCC1	-5	-5	-2	-1	5	·	·
C[C@H](NC(=O)OCc1ccccc1)C(=O)NC(Cc1ccccc1)P(=O)(Oc1ccccc1)Oc1ccccc1 (some centres undefined)	2	·	0	0	·	·	·
CCCN1CCc2cccc3c2[C@H]1Cc1ccc(O)c(O)c1-3	·	12*	·	·	·	6	8.6*
O=c1[nH]oc2c1CCNC2	4	-3	0	3	-2	·	·
C=Cc1cc(OC)c2c(c1)c(=O)oc1c2cc(OC)c2c(O)ccc(C3OC(C)C(O)C(C)(O)C3O)c21 (centres undefined)	31*	22*	10	10	14	-5	1
Cc1ccc(-n2c(O)c(C=NC3CCCCC3N)c(=O)[nH]c2=O)cc1C (centres undefined)	0	-2	-2	1	4	·	·
COc1cc(/C=C2\C[C@H]3[C@@H]4CC=C5C[C@@H](N6CCCC6)CC[C@]5(C)[C@H]4CC[C@]3(C)[C@H]2O)cc(OC)c1OC	-1	2	-4	-2	1	·	·
Brc1ccc(Oc2cc(Br)c(Br)cc2Br)c(Br)c1	-3	8.2*	-1	4	3	13*	-2
CSCCC(c1nnnn1C1CCCCC1)N1CCC(n2c(=O)[nH]c3ccccc32)CC1 (centres undefined)	-3	53*	0	7	-6	44*	-2	GFP quench DR=>68
CC(CC(C#N)(c1ccccc1)c1ccccc1)N1CCOCC1 (centres undefined)	-3	1	3	0	-3	·	·
Oc1ccc(C[C@H]2NCCc3cc(O)c(O)cc32)cc1O	8	62*	30*	55*	113*	70*	4	GFP quench DR=>68;BSA probe FL=-5;TCR-CD3 conf=19*;IN multimer up=18*;TRFRET interf=-64;IN-LEDGF confirm=30*
CCCC(C)C(=O)NC1CCSC1=O (centres undefined)	2	4.9*	4	4	6	0	-1

Compound activity as filed in PubChem BioAssay.
